Experimental data published in PubChem BioAssay AID1159580 (chemical genetic matrix, 2015).
Where “and” joins values, the source holds several entries; their conditions need not be identical. Identical values can stand only once. Out of some 5,500 compounds screened, about 2,000 (36%) were called active. Roughly 18% stayed inconclusive and do not appear here. Cut-off read from the data, not from the text of the source: active = normalized growth mostly below about 0.91 (no sharp cut-off); inconclusive = no clear call, values can overlap the other calls; inactive = mostly above about 0.92. The list shows a part of the results.

Assay: chemical genetic growth profiling, strain panel (AID 1159580);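 note: tested at 20 µM; growth read once vehicle control cultures reached saturation at 30 °C; 1 = growth at the plate median or of vehicle wells; lower values mean less growth of the strain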
Details: S. cerevisiae deletion strains, growth OD

Measured: normalized growth

COc1cc(O)c(C(C)=O)c(OC)c1
inactive: locus YAL013W, strain DEP1, stronger effect = lower value 1.02 | locus YAL021C, strain ccr4, stronger effect = lower value 1.01 | locus YAL026C, strain drs2, stronger effect = lower value 0.968 | locus YAL030W, strain snc1, stronger effect = lower value 1 | locus YBL061C, strain skt5, stronger effect = lower value 0.992 | locus YBR009C, strain hhf1, stronger effect = lower value 0.957 | locus YBR021W, strain FUR4, stronger effect = lower value 1.02 | locus YBR023C, strain chs3, stronger effect = lower value 0.995 | locus YBR171W, strain sec66, stronger effect = lower value 0.993 | locus YBR229C, strain ROT2, stronger effect = lower value 1.01 | locus YBR231C, strain swc5, stronger effect = lower value 0.994 | locus YBR279W, strain paf1, stronger effect = lower value 1 | locus YCL011C, strain gbp2, stronger effect = lower value 0.99 | locus YCL016C, strain dcc1, stronger effect = lower value 1.01 | locus YCL029C, strain bik1, stronger effect = lower value 1.01 | locus YCL061C, strain MRC1, stronger effect = lower value 0.965 | locus YCL069W, strain vba3, stronger effect = lower value 1 | locus YCR088W, strain abp1, stronger effect = lower value 0.993 | locus YDL005C, strain med2, stronger effect = lower value 1.03 | locus YDL035C, strain GPR1, stronger effect = lower value 1.04 | locus YDL040C, strain nat1, stronger effect = lower value 0.999 | locus YDL074C, strain BRE1, stronger effect = lower value 1.04 | locus YDL101C, strain DUN1, stronger effect = lower value 1.01 | locus YDL134C, strain PPH21, stronger effect = lower value 0.999 | locus YDL185W, strain tfp1, stronger effect = lower value 0.992 | locus YDL192W, strain arf1, stronger effect = lower value 1.01 | locus YDR001C, strain nth1, stronger effect = lower value 0.996 | locus YDR069C, strain doa4, stronger effect = lower value 1.03 | locus YDR101C, strain arx1, stronger effect = lower value 1 | locus YDR137W, strain rgp1, stronger effect = lower value 1.03 | locus YDR150W, strain NUM1, stronger effect = lower value 0.982 | locus YDR159W, strain sac3, stronger effect = lower value 0.936 | locus YDR162C, strain NBP2, stronger effect = lower value 1.05 | locus YDR297W, strain sur2, stronger effect = lower value 1.01 | locus YDR318W, strain mcm21, stronger effect = lower value 1 | locus YDR334W, strain swr1, stronger effect = lower value 1 | locus YDR335W, strain msn5, stronger effect = lower value 1.01 | locus YDR388W, stronger effect = lower value 1 | locus YDR392W, strain spt3, stronger effect = lower value 0.842 | locus YDR502C, strain sam2, stronger effect = lower value 0.983 | locus YEL003W, strain gim4, stronger effect = lower value 0.984 | locus YEL037C, strain rad23, stronger effect = lower value 0.998 | locus YEL061C, strain CIN8 (second series), stronger effect = lower value 1 | locus YEL061C, strain CIN8, stronger effect = lower value 1.01 | locus YER015W, strain faa2, stronger effect = lower value 1.01 | locus YER016W, strain bim1, stronger effect = lower value 1 | locus YER110C, stronger effect = lower value 0.982 | locus YER111C, strain swi4, stronger effect = lower value 1 | locus YER155C, strain BEM2, stronger effect = lower value 1.01 | locus YER167W, strain BCK2, stronger effect = lower value 1.01 | locus YFR010W, strain ubp6, stronger effect = lower value 0.999 | locus YGL078C, strain dbp3, stronger effect = lower value 0.991 | locus YGL086W, strain mad1, stronger effect = lower value 0.988 | locus YGL167C, strain pmr1, stronger effect = lower value 1.01 | locus YGL173C, strain kem1, stronger effect = lower value 0.988 | locus YGL227W, strain vid30, stronger effect = lower value 0.997 | locus YGL240W, strain doc1, stronger effect = lower value 0.916 | locus YGL248W, strain PDE1, stronger effect = lower value 0.996 | locus YGL253W, strain hxk2, stronger effect = lower value 0.984 | locus YGR078C, strain PAC10, stronger effect = lower value 0.989 | locus YGR135W, strain pre9, stronger effect = lower value 0.957 | locus YGR252W, strain gcn5, stronger effect = lower value 0.921 | locus YHR013C, strain ard1, stronger effect = lower value 1.01 | locus YHR027C, strain rpn1, stronger effect = lower value 1.01 | locus YHR030C, strain SLT2, stronger effect = lower value 1.01 and 0.966 | locus YHR079C, strain IRE1 (second series), stronger effect = lower value 1 | locus YHR079C, strain IRE1, stronger effect = lower value 0.965 | locus YHR094C, strain hxt1, stronger effect = lower value 0.993 | locus YHR129C, strain ARP1, stronger effect = lower value 1.02 | locus YHR142W, strain chs7, stronger effect = lower value 0.929 | locus YHR200W, strain rpn10, stronger effect = lower value 0.98 | locus YIL066C, strain RNR3, stronger effect = lower value 1.02 | locus YIL073C, strain SPO22, stronger effect = lower value 0.967 | locus YIL125W, strain kgd1, stronger effect = lower value 1 | locus YIR030C, strain dcg1, stronger effect = lower value 0.997 | locus YJL092W, strain hpr5, stronger effect = lower value 0.992 | locus YJL095W, strain BCK1 (second series), stronger effect = lower value 0.996 | locus YJL095W, strain BCK1, stronger effect = lower value 1.02 and 0.967 | locus YJL115W, strain asf1, stronger effect = lower value 1.01 | locus YJL129C, strain trk1, stronger effect = lower value 0.995 | locus YJL134W, strain LCB3, stronger effect = lower value 1 | locus YJL154C, strain vps35, stronger effect = lower value 1.01 | locus YJL164C, strain tpk1, stronger effect = lower value 0.976 | locus YJL166W, strain qcr8, stronger effect = lower value 0.978 | locus YJL168C, strain set2, stronger effect = lower value 0.993 | locus YJL187C, strain SWE1 (second series), stronger effect = lower value 1.01 | locus YJL187C, strain SWE1, stronger effect = lower value 1 | locus YJR066W, strain TOR1, stronger effect = lower value 0.89 | locus YKL009W, strain mrt4, stronger effect = lower value 1.02 | locus YKL068W, stronger effect = lower value 0.99 | locus YKL085W, strain MDH1 (second series), stronger effect = lower value 1.01 | locus YKL085W, strain MDH1, stronger effect = lower value 1.01 | locus YKL160W, strain elf1, stronger effect = lower value 0.986 | locus YKL190W, strain CNB1, stronger effect = lower value 1.01 | locus YKR001C, strain vps1, stronger effect = lower value 0.998 | locus YKR026C, strain gcn3, stronger effect = lower value 0.994 | locus YKR091W, strain srl3, stronger effect = lower value 0.998 | locus YLL001W, strain dnm1, stronger effect = lower value 0.992 | locus YLL026W, stronger effect = lower value 0.992 | locus YLL041C, strain sdh2, stronger effect = lower value 0.998 | locus YLR027C, strain aat2, stronger effect = lower value 0.987 | locus YLR039C, strain RIC1, stronger effect = lower value 1.1 | locus YLR058C, strain SHM2, stronger effect = lower value 1.02 | locus YLR102C, strain apc9, stronger effect = lower value 0.992 | locus YLR113W, strain HOG1, stronger effect = lower value 0.955 | locus YLR221C, strain rsa3, stronger effect = lower value 0.971 | locus YLR258W, strain gsy2, stronger effect = lower value 0.982 | locus YLR262C, strain YPT6 (second series), stronger effect = lower value 1.01 | locus YLR262C, strain YPT6, stronger effect = lower value 1.15 | locus YLR268W, strain sec22, stronger effect = lower value 1.01 | locus YLR320W, strain mms22, stronger effect = lower value 0.972 | locus YLR330W, strain CHS5, stronger effect = lower value 1.01 | locus YLR342W, strain FKS1, stronger effect = lower value 1.01 | locus YLR357W, strain rsc2, stronger effect = lower value 1.01 | locus YLR370C, strain arc18, stronger effect = lower value 1 | locus YLR371W, strain rom2, stronger effect = lower value 0.975 | locus YLR384C, strain iki3, stronger effect = lower value 1.01 | locus YLR418C, strain cdc73, stronger effect = lower value 0.998 | locus YML016C, strain PPZ1, stronger effect = lower value 1 | locus YML032C, strain rad52, stronger effect = lower value 1.01 | locus YML120C, strain ndi1, stronger effect = lower value 0.99 | locus YML124C, strain tub3, stronger effect = lower value 0.988 | locus YMR058W, strain fet3, stronger effect = lower value 0.972 | locus YMR078C, strain ctf18, stronger effect = lower value 0.98 | locus YMR125W, strain sto1, stronger effect = lower value 1.06 | locus YMR129W, stronger effect = lower value 1.01 | locus YMR205C, strain PFK2, stronger effect = lower value 1 | locus YMR223W, strain ubp8, stronger effect = lower value 0.989 | locus YMR231W, strain pep5, stronger effect = lower value 1.02 | locus YMR307W, strain GAS1, stronger effect = lower value 1.02 | locus YNL067W, strain RPL9B, stronger effect = lower value 1 | locus YNL071W, strain lat1, stronger effect = lower value 0.985 | locus YNL128W, strain TEP1, stronger effect = lower value 1.03 | locus YNL153C, strain GIM3, stronger effect = lower value 1.02 | locus YNL183C, strain NPR1, stronger effect = lower value 0.918 | locus YNL209W, strain ssb2, stronger effect = lower value 1 | locus YNL233W, strain BNI4, stronger effect = lower value 1.03 | locus YNL248C, strain rpa49, stronger effect = lower value 0.969 | locus YNL250W, strain rad50, stronger effect = lower value 0.99 | locus YNL271C, strain bni1, stronger effect = lower value 0.985 | locus YNL298W, strain CLA4, stronger effect = lower value 1 | locus YNL307C, strain MCK1, stronger effect = lower value 0.978 | locus YNL322C, strain KRE1 (second series), stronger effect = lower value 1.01 | locus YNR049C, strain mso1, stronger effect = lower value 1.01 | locus YNR052C, strain pop2, stronger effect = lower value 0.988 | locus YOL006C, strain TOP1, stronger effect = lower value 1.06 | locus YOL012C, strain htz1 0.925 | locus YOL147C, strain pex11, stronger effect = lower value 1 | locus YOR001W, strain rrp6, stronger effect = lower value 0.959 | locus YOR061W, strain CKA2, stronger effect = lower value 1.03 | locus YOR069W, strain VPS5, stronger effect = lower value 1 | locus YOR070C, strain gyp1, stronger effect = lower value 0.998 | locus YOR080W, strain dia2, stronger effect = lower value 1.01 | locus YOR083W, strain WHI5, stronger effect = lower value 0.965 | locus YOR106W, strain vam3, stronger effect = lower value 0.972 | locus YOR136W, strain idh2, stronger effect = lower value 1 | locus YOR144C, strain elg1, stronger effect = lower value 0.999 | locus YOR184W, strain ser1, stronger effect = lower value 1.03 | locus YOR231W, strain MKK1, stronger effect = lower value 0.956 | locus YOR265W, strain rbl2, stronger effect = lower value 0.989 | locus YOR270C, strain vph1, stronger effect = lower value 0.915 | locus YOR290C, strain snf2, stronger effect = lower value 0.95 | locus YOR316C, strain cot1, stronger effect = lower value 0.995 | locus YPL051W, strain arl3, stronger effect = lower value 0.966 | locus YPL078C, strain atp4, stronger effect = lower value 0.954 | locus YPL106C, strain sse1, stronger effect = lower value 0.982 | locus YPL240C, strain hsp82, stronger effect = lower value 1 | locus YPL256C, strain CLN2, stronger effect = lower value 0.978 | locus YPR119W, strain clb2, stronger effect = lower value 0.988 | locus YPR141C, strain kar3, stronger effect = lower value 0.993 | locus YPR163C, strain tif3, stronger effect = lower value 0.986 | locus YPR167C, strain met16, stronger effect = lower value 0.991 | strain wtn01, stronger effect = lower value 0.991
active: locus YDR195W, strain ref2 1.16 [resistant] | locus YER155C, strain BEM2 (second series), stronger effect = lower value 0.8
